Some of the results follow. Calls of active or inactive are those of the source.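 The calls were made as follows: active = mean inhibition over three repeats above a set limit taken from the earlier primary screen (cut at about 38% in these data); inactive = the rest.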

Inhibition data for 6 molecules are collected here from PubChem BioAssay.

In the assay the target is COUP transcription factor 2 (Homo sapiens) (UniProt P24468). Description: retest of COUP-TFII reporter suppressors – cell-based, luciferase reporter, HEK293, triplicate, confirmation (AID 687008).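 Also: 100% = cells given the luciferase reporter alone without the COUP-TF2 vector.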 The note with it: HEK293 NGFI-A luciferase reporter, luminescence; at 8.5 µM; active compounds read high. On the technique in general: A reporter such as luciferase makes a cellular process visible.
COUP transcription factor 2 (Homo sapiens), sequence (P24468 whole entry, looked up): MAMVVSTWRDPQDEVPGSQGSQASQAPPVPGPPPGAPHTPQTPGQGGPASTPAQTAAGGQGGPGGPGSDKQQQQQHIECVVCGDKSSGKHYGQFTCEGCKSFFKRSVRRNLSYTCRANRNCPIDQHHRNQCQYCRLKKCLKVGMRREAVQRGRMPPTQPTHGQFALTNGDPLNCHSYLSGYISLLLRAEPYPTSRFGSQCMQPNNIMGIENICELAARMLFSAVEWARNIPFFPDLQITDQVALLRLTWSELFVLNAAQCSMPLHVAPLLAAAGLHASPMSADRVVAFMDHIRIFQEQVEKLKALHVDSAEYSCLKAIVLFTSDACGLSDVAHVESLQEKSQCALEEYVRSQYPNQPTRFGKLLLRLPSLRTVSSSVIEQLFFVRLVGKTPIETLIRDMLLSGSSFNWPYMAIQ
As for `C=CCC1(CC=C)CCCN1C(=O)c1cc(COc2ccc(-n3cncn3)cc2)on1`, the inhibition is 49.6% (active).

In the case of `O=C(OC12CC3CC(CC(C3)C1)C2)c1ccc(NCc2cc(O)ccc2O)cc1`, the inhibition was 103% (active).

For the molecule `CC(=O)Nc1ccc(-c2csc(NC(=O)Nc3ccccc3)n2)cc1`, the inhibition is 35.7% (inactive).

Regarding `O=c1oc2ccccc2cc1-c1cn(-c2ccccc2)c(=S)[nH]1`, the inhibition was 60.8% (active).

Take `CCc1ccc(N(CC)c2ncnc3nc[nH]c23)cc1`: the inhibition was 17.4% (inactive).

As for `COc1cc(SC)ccc1C(=O)Nc1nc(C)cs1`, the inhibition was 69.1% (active).

Broadly, the inhibition is the change of the read-out against control, counted positive when it falls.
